Measured values: PubChem BioAssay
A number with no mark means an inactive call. The list shows a part of the results. Calls of active or inactive are those of the source.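 Rule for the calls, unless noted: active = mean inhibition above about 50% in the one-dose retest (limit read from the data); inactive = the rest.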

Legend:
[1] = lowers stimulated NF-kB luciferase signal in Jurkat – cell-based, luminescence, single concentration, T-cell NF-kB inhibitor project, confirmation (AID 435020;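 active = inhibition reaching about 45% at 4 µM in either replicate, limit read from the data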;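 note: plate controls were PMA/ionomycin stimulated DMSO wells for no effect and unstimulated DMSO wells for full effect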); details: PMA/ionomycin-induced, 16 h, at 4 µM, hits give high values
[2] = biological target: Sentrin-specific protease 8 (Homo sapiens) (UniProt Q96LD8); test: human SENP8 peptidase blockers, hit retest – biochemical, luminescence, single concentration, confirmation (AID 488912;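 active = mean inhibition across replicates above about 50%, limit read from the data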); details: Recombinant SENP8, Z-RLRGG-aminoluciferin luminescence, 60 min; at 12.5 µM; hits give high values
Sequence of Sentrin-specific protease 8 (Homo sapiens) (Q96LD8 whole entry, looked up, the tested form may be a part): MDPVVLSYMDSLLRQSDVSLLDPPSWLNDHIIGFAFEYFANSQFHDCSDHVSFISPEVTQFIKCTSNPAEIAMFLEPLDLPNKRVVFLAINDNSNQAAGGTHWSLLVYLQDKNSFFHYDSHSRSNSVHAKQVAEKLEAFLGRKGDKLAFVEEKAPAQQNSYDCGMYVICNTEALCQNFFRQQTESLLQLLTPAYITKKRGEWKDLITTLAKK

[3] = biological target: Sentrin-specific protease 6 (Homo sapiens) (UniProt Q9GZR1); test: inhibition of human SENP6 catalytic domain – biochemical, luminescence, single concentration, confirmation (AID 488915); details: recombinant SENP6, Z-RLRGG-aminoluciferin luminescence; at 12.5 µM; hits give high values
Sequence of Sentrin-specific protease 6 (Homo sapiens) (Q9GZR1 628-1112 limits assumed): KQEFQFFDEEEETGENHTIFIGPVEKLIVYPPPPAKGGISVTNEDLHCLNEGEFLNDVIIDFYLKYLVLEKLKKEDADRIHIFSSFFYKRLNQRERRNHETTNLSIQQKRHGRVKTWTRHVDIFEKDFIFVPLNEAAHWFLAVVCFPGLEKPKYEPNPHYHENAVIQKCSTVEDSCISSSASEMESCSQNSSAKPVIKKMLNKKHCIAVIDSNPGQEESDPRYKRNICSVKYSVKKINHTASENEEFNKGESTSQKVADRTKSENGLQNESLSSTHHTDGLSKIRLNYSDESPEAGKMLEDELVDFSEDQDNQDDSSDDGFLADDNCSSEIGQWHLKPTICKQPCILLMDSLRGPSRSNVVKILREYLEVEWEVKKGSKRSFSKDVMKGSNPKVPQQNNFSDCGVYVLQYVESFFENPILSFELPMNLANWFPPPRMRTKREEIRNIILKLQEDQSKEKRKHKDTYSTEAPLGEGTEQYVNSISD

[4] = biological target: Sentrin-specific protease 7 (Homo sapiens) (UniProt Q9BQF6); test: human SENP7 peptidase blockers, hit retest – biochemical, luminescence, single concentration, confirmation (AID 488917); details: recombinant SENP7, Z-RLRGG-aminoluciferin luminescence, 40 min; at 12.5 µM; hits give high values
Sequence of Sentrin-specific protease 7 (Homo sapiens) (Q9BQF6 706-1050 limits assumed): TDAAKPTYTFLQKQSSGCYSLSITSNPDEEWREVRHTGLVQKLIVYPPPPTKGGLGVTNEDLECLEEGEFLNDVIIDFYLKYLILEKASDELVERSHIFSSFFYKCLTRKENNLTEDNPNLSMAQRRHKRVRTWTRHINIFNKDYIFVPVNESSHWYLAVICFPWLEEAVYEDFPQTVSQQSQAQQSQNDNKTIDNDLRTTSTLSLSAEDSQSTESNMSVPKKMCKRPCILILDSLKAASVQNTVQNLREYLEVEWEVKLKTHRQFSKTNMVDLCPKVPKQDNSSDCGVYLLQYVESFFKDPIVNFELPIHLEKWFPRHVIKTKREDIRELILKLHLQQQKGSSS

[5] = biological target: Caspase-3 (Homo sapiens) (UniProt P42574); test: human caspase-3 activity blockade, out-of-family – biochemical, single concentration, selectivity assay for SENP inhibitor project, confirmation (AID 488918;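 active = mean inhibition above about 50%, limit read from the data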;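 note: plate controls were enzyme with DMSO for no effect and wells without caspase-3 for full effect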); details: purified caspase-3, Z-DEVD-aminoluciferin luminescence, 60 min; at 12.5 µM; hits give high values
Sequence of Caspase-3 (Homo sapiens) (P42574 28-227 limits assumed): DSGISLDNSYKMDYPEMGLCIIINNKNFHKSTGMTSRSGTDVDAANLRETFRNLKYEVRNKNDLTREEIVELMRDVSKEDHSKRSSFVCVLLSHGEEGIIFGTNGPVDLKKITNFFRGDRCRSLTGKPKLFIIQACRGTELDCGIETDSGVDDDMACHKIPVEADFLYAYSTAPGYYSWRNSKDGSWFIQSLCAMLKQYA

[6] = Ultra-Glo luciferase signal interference – biochemical, single concentration, SENP8 reaction pre-completed, artefact control for SENP inhibitor project, confirmation (AID 488919;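 active = mean inhibition above about 50% when retested at one dose, limit read from the data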;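 note: plate controls were DMSO wells with completed reaction for no effect and substrate without enzyme for full effect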); details: Pre-incubated SENP8/Z-RLRGG-aminoluciferin, luciferase luminescence interference; at 12.5 µM; hits give high values
[7] = PERK-eIF2a-CHOP pathway stimulators, retested – cell-based, CHO-CHOP luciferase reporter, single concentration, confirmation (AID 463112; in the data active = activation above about 33%;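 note: 0% = DMSO wells and 100% = tunicamycin 10 µg/mL wells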); details: CHO-CHOP cells, CHOP-luciferase reporter luminescence; at 10 µM; hits give high values; percent of tunicamycin response, DMSO as zero
[8] = inhibition of PEG-3 promoter luciferase signal – cell-based, HeLa, luciferase reporter, single concentration, confirmation (AID 602417;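 active = at 20 µM dose, 40% or more inhibition averaged across four replicates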); details: HeLa PEG-Prom luciferase reporter, luminescence, overnight; at 20 µM; hits give high values
[9] = biological target: Protein Mdm4 (Homo sapiens) + E3 ubiquitin-protein ligase Mdm2 (Homo sapiens) (UniProt O15151+Q00987); test: human Mdm2/MdmX binding disruption – cell-based, luminescence, single concentration, set 2, confirmation (AID 504601;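 active = mean inhibition of the luminescence signal across two replicates at or above 26 percent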); details: SaOS-2 split-luciferase Mdm2/MdmX complementation, at 8 µM, hits give high values
Sequence of Protein Mdm4 (Homo sapiens) + E3 ubiquitin-protein ligase Mdm2 (Homo sapiens) (O15151 whole entry, looked up): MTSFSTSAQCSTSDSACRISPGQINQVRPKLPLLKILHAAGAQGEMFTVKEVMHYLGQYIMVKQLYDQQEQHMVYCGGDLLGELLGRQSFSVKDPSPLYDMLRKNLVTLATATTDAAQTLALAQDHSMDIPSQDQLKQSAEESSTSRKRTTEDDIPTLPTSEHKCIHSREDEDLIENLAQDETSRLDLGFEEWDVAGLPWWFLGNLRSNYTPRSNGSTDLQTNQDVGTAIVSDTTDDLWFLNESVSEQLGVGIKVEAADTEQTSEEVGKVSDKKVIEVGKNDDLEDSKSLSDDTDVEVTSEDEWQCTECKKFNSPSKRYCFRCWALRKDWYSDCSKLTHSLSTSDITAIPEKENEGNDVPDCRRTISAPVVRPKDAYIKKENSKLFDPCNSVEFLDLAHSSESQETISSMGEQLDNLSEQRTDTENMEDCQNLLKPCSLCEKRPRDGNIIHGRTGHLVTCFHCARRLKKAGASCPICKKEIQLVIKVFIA
Sequence of Protein Mdm4 (Homo sapiens) + E3 ubiquitin-protein ligase Mdm2 (Homo sapiens) (Q00987 whole entry, looked up): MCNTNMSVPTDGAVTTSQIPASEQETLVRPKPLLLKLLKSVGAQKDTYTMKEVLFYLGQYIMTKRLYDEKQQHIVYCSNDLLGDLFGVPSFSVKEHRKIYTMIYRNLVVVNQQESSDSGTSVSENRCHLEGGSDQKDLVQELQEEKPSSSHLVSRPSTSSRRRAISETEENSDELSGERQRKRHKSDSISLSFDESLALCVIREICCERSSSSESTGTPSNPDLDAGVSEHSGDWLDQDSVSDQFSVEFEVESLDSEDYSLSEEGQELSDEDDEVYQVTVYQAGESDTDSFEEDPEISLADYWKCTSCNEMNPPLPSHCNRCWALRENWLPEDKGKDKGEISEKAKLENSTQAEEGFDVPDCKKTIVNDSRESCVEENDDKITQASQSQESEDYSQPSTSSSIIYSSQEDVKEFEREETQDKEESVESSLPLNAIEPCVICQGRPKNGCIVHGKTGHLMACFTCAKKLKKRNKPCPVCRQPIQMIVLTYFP

[10] = HIF-2a driven luciferase blockers, single dose – luminescence, 786-0 RCC cells, confirmation (AID 651580;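 active = mean inhibition across four replicates of at least 40 percent at the single tested concentration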); details: HIF-2a luciferase reporter luminescence, overnight, at 18.8 µM, hits give high values
[11] = HIF-1a luciferase reporter signal reduction – MiaPaCa-2 cells, single concentration, counter-screen for HIF-2a inhibitor project, confirmation (AID 651589;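 active = mean inhibition of the reporter signal across four replicates at the single tested dose of 50% or more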); details: MiaPaCa-2 HIF-1a luciferase reporter, desferoxamine, overnight; at 18.8 µM; hits give high values
[12] = Brca1-Bard1 BiLC signal decrease – luminescence, single concentration, counter-screen for Mdm2/MdmX interaction inhibitor project, confirmation (AID 504668; call rule not given here); details: Brca1/Bard1 bimolecular luciferase complementation counterscreen, at 8 µM, hits give high values

CCCc1cc(C(=O)Nc2ccc(Cl)cn2)cs1
inhibition [1]: -104%
inhibition [2]: 73.5% (active)
inhibition [3]: 79.2% (active)
inhibition [4]: 92.2% (active)
inhibition [5]: 66.8% (active)
inhibition [6]: 59.1% (active)

COc1cc(NS(=O)(=O)c2ccc3ccccc3c2)c2ncccc2c1
inhibition [1]: 2.5%
activation [7]: 689% (active)
inhibition [8]: 43% (active)

N#Cc1ccc(C2N=C(c3ccccc3)NO2)cc1 (stereo not given)
inhibition [1]: -93.9%
inhibition [2]: 24.2%
inhibition [3]: 9.2%
inhibition [4]: 22.5%
inhibition [5]: 13.1%
inhibition [6]: 2.1%

O=[N+]([O-])c1ccccc1S(=O)(=O)Nc1cccc2cccnc12
inhibition [1]: 33.1%
activation [7]: 656% (active)
inhibition [9]: 102% (active)

CCn1c(/C=C/c2ccc([N+](=O)[O-])o2)nc2ccccc2c1=O
inhibition [1]: 23.7%
activation [7]: 14.3%
inhibition [10]: -36.9%
inhibition [11]: 105% (active)

Cc1ccc(OCc2nc3ccccc3n2C)cc1
inhibition [1]: -91.5%
inhibition [2]: 8.9%
inhibition [3]: 54.5% (active)
inhibition [4]: 79% (active)
inhibition [5]: 68% (active)
inhibition [6]: 18.5%

COc1ccc(-n2nnnc2-c2nc3ccccc3s2)cc1
inhibition [1]: -67.2%
inhibition [2]: 17.5%
inhibition [3]: 26.7%
inhibition [4]: 4.7%
inhibition [5]: 35.5%
inhibition [6]: 1.6%

Cc1noc(C)c1/C=N/Nc1ccc2ccccc2n1
inhibition [1]: -102%
inhibition [2]: -12.5%
inhibition [3]: -9%
inhibition [4]: 6.7%
inhibition [5]: 6.2%
inhibition [6]: -1.9%

O=C(c1cnn(-c2ccc(Cl)cc2)c1)c1ccccc1O
inhibition [1]: -109%
inhibition [2]: 11.7%
inhibition [3]: 95.3% (active)
inhibition [4]: 78.6% (active)
inhibition [5]: 73.5% (active)
inhibition [6]: 56.5% (active)

CC(C)Sc1ncnc2c1cnn2-c1ccccc1
inhibition [1]: -138%

COc1cc(/C=N/O)ccc1OCc1ccc([N+](=O)[O-])cc1
inhibition [1]: -119%

O=c1cc(-c2ccccc2)[nH]c2cc(F)ccc12
inhibition [1]: 46%

Cc1nc(NC(=O)c2ccc3c(c2)OCCO3)ccc1Br
inhibition [1]: -134%
inhibition [2]: 82.6% (active)
inhibition [3]: 80.5% (active)
inhibition [4]: 96.2% (active)
inhibition [5]: 74% (active)
inhibition [6]: 64.5% (active)

COc1ccc(-n2ncc3c(N4CCc5ccccc54)ncnc32)cc1
inhibition [1]: -93.4%

Cc1ccc(N/C=C/C(=O)c2ccccc2)cc1C
inhibition [1]: 3.3%
inhibition [2]: 34.5%
inhibition [3]: 73.8% (active)
inhibition [4]: 91.5% (active)
inhibition [5]: 78.6% (active)
inhibition [6]: 13.8%

Cc1cccc(N(C)C(=O)c2cc3c(=O)[nH]c4ccc(C)cc4c3s2)c1
inhibition [1]: 16.9%

O=[N+]([O-])c1ccc2oc(-c3cccc(O)c3)nc2c1
inhibition [1]: -113%
inhibition [2]: 90.4% (active)
inhibition [3]: 90.4% (active)
inhibition [4]: 99% (active)
inhibition [5]: 85.8% (active)
inhibition [6]: 84.4% (active)

c1cnc(N2CCN(c3ccc4ccccc4n3)CC2)nc1
inhibition [1]: -107%

Fc1ccccc1/C=N/Nc1cc(N2CCCCC2)ncn1
inhibition [1]: -109%
inhibition [2]: 17.6%
inhibition [3]: 16.9%
inhibition [4]: 16.6%
inhibition [5]: 25.2%
inhibition [6]: 6.6%

CCOc1ccc(NC(=O)c2ccc(NC(=O)COC(=O)c3ccc(NC(=O)CC#N)cc3)cc2)cc1
inhibition [1]: -36.5%

CCOc1cc(C(=O)N2CCc3cc(OC)c(OC)cc3C2)ccc1OC(F)F
inhibition [1]: 57.9% (active)

O=C(Nc1ccccc1)Nc1nc2ccccc2s1
inhibition [1]: -117%
inhibition [2]: 17.8%
inhibition [3]: 29%
inhibition [4]: 25.6%
inhibition [5]: 44.9%
inhibition [6]: 22.6%

CCC(=O)Nc1ccc2nn(-c3ccc(F)cc3)nc2c1
inhibition [1]: -119%
inhibition [2]: 18.1%
inhibition [3]: 38.2%
inhibition [4]: 46.4%
inhibition [5]: 32.5%
inhibition [6]: 3.4%

C[C@@H]1C[C@@H]2O[C@H]2/C=C\C=C\C(=O)Cc2c(Cl)c(O)cc(O)c2C(=O)O1
inhibition [1]: 96.4% (active)
activation [7]: 134% (active)
inhibition [12]: 33.8% (active)

CC(=O)Nc1cccc(-c2csc(Nc3cccc(C)n3)n2)c1
inhibition [1]: -67.1%
inhibition [2]: 6.1%
inhibition [3]: 93.9% (active)
inhibition [4]: 102% (active)
inhibition [5]: 75.7% (active)
inhibition [6]: 94.2% (active)

O=C(Nc1ccc(-c2nnc(-c3ccccc3)o2)cc1)C1CCCO1 (stereo not given)
inhibition [1]: -47.8%
inhibition [2]: 28.8%
inhibition [3]: 21.4%
inhibition [4]: 38.3%
inhibition [5]: 38.8%
inhibition [6]: 8.6%
